Data on 12 compounds can be found in PubChem BioAssay (NCI).

Structures are written as SMILES. Where “and” joins values, the source holds several entries; their conditions need not be identical. Identical values can stand only once. About 83,000 compounds went through this panel and 20% of them were active in at least one assay; those are over-represented in the sample as a whole.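 Percent growth is the endpoint: 0 to 100 indicates growth inhibition (40 means 60% inhibition), 0 means no net growth, and negative values indicate cell death.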 Calls of active or inactive are those of the source. Rule for the calls: active = growth percent below 10; inactive = the rest.

Test systems include SK-MEL-2 melanoma; EKVX NSCLC; SN12C renal; UO-31 renal; ACHN renal; CAKI-1 renal; A498 renal; CCRF-CEM leukemia; MOLT-4 leukemia; TK-10 renal.
Holding throughout (assay): NCI-60 one-dose screen, 48 h (100 = growth as untreated, 0 = no growth, -100 = all killed)
Holding throughout (conditions): 10 µM unless noted

Regarding `NNc1ncnc2cccc(Cl)c12`, the growth in the assay on SK-MEL-2 melanoma is 95.3% (inactive); with EKVX NSCLC it was 90.8% (inactive); in the assay with SN12C renal, 87.6% (inactive); with UO-31 renal, 89.1% (inactive); in the assay on ACHN renal, 96.4% (inactive); in the assay on CAKI-1 renal, 107% (inactive). Further, the results for the growth with A498 renal, in the assay with CCRF-CEM leukemia and in the assay on MOLT-4 leukemia were 108% (inactive), 102% (inactive) and 108% (inactive), respectively.
Take `CN1C2C=CC(=O)C1C1C(=O)N(c3ccccc3)C(=O)C12` (stereo not drawn): the growth in the assay on SK-MEL-2 melanoma is 46.2% (inactive); in the assay with EKVX NSCLC, 106% (inactive); in the assay with SN12C renal, 60.2% (inactive); in the assay with UO-31 renal, 53.9% (inactive); in the assay with ACHN renal it was 63.9% (inactive); in the assay with CAKI-1 renal it was 28% (inactive). For the same compound, the growth in the assay on A498 renal is 106% (inactive); in the assay on CCRF-CEM leukemia it was 50.5% (inactive); in the assay on MOLT-4 leukemia it was 74.4% (inactive).
In the case of `O=C(O)c1cccc(Br)c1`, the growth in the assay on SK-MEL-2 melanoma was 105% (inactive); with EKVX NSCLC it was 105% (inactive) and 101% (inactive); in the assay on SN12C renal it was 104% (inactive); in the assay with UO-31 renal it was 68.5% (inactive) and 88.8% (inactive); in the assay with ACHN renal, 107% (inactive) and 108% (inactive); with CAKI-1 renal, 102% (inactive) and 99% (inactive). Besides, the growth was 99.8% (inactive) and 83% (inactive) in the assay on A498 renal; 99.7% (inactive) and 101% (inactive) with CCRF-CEM leukemia; 85.9% (inactive) and 96.2% (inactive) with MOLT-4 leukemia.
As for `CCn1c2ccc(N(C)C)cc2c2cc(N(C)C)ccc21`, the growth in the assay on SK-MEL-2 melanoma is 104% (inactive); in the assay with EKVX NSCLC, 88% (inactive); in the assay with SN12C renal, 104% (inactive); in the assay with UO-31 renal, 94.5% (inactive); with ACHN renal, 99.9% (inactive); in the assay on CAKI-1 renal, 98.4% (inactive). Moreover, the values for the growth in the assay on A498 renal and in the assay with CCRF-CEM leukemia were 86.2% (inactive) and 85.5% (inactive), respectively.
In the case of `N=C(N)N1CCc2ccccc2C1`, the growth with SK-MEL-2 melanoma is 128% (inactive); in the assay on EKVX NSCLC, 66% (inactive) and 97% (inactive); in the assay on SN12C renal it was 90.8% (inactive) and 99.6% (inactive); with UO-31 renal, 82.8% (inactive) and 86.8% (inactive); in the assay on ACHN renal it was 101% (inactive); in the assay on CAKI-1 renal, 74.5% (inactive) and 101% (inactive). The growth in the assay with CCRF-CEM leukemia was 91.9% (inactive); in the assay with MOLT-4 leukemia, 88.3% (inactive) and 106% (inactive).
On to `N#Cc1ccc(/C=C/C(=O)c2ccccc2)cc1`, for which the growth in the assay with SK-MEL-2 melanoma is 90.7% (inactive); in the assay with EKVX NSCLC, 95.9% (inactive) and 111% (inactive); in the assay on SN12C renal it was 96.2% (inactive) and 92.6% (inactive); with UO-31 renal, -37.5% (active); with TK-10 renal, 98.9% (inactive) and 55.8% (inactive); with ACHN renal, 112% (inactive) and 92.9% (inactive). For the same compound, the growth with A498 renal is 112% (inactive) and 84.1% (inactive); in the assay with CCRF-CEM leukemia, 17.6% (inactive) and 3.61% (active); in the assay on MOLT-4 leukemia it was -35.1% (active) and 29.4% (inactive).
With `CC(=O)Nc1ccc2oc(=O)ccc2c1`, the growth with SK-MEL-2 melanoma was 101% (inactive); with EKVX NSCLC, 94.6% (inactive); with SN12C renal, 95.6% (inactive); with UO-31 renal, 91.3% (inactive); in the assay on ACHN renal, 113% (inactive); in the assay with CAKI-1 renal it was 88.1% (inactive). Further, the growth is 89.9% (inactive) with A498 renal, 109% (inactive) with CCRF-CEM leukemia and 98.6% (inactive) in the assay on MOLT-4 leukemia.
For `COC(=O)c1nc(=S)[nH]c(C(=O)OC)c1C(=O)c1ccccc1`, the growth in the assay with SK-MEL-2 melanoma was 104% (inactive); in the assay on SN12C renal, 99.2% (inactive); with UO-31 renal, 85.3% (inactive); in the assay with TK-10 renal, 113% (inactive); with ACHN renal it was 101% (inactive); with CAKI-1 renal it was 87% (inactive). Further, the growth in the assay with A498 renal was 114% (inactive); in the assay with CCRF-CEM leukemia, 103% (inactive).
Turning to `COc1ccc(-n2[nH]c3c(cnc4ccccc43)c2=O)cc1`, the growth in the assay with SK-MEL-2 melanoma is 79.5% (inactive) and 111% (inactive); in the assay with EKVX NSCLC it was 89% (inactive); in the assay with SN12C renal it was 85% (inactive) and 95% (inactive); with UO-31 renal, 70.7% (inactive); in the assay with ACHN renal, 95.9% (inactive) and 107% (inactive); in the assay on CAKI-1 renal it was 68.3% (inactive) and 95.9% (inactive). Also, the growth with A498 renal was 93.7% (inactive) and 91.9% (inactive); with CCRF-CEM leukemia, 101% (inactive).
`Nc1nc(N)c2cc(S(=O)(=O)c3ccccc3)ccc2n1`: the growth with SK-MEL-2 melanoma is 80.2% (inactive) and 126% (inactive); in the assay with EKVX NSCLC, 47.4% (inactive) and 51.2% (inactive); with SN12C renal it was 29.2% (inactive) and 41.4% (inactive); with UO-31 renal it was 35.3% (inactive) and 61.5% (inactive); in the assay on ACHN renal, 24% (inactive) and 29.6% (inactive); in the assay on CAKI-1 renal it was 21.3% (inactive) and 22.4% (inactive). For the same compound, the growth was 57.2% (inactive) and 94.4% (inactive) in the assay with A498 renal; 37.9% (inactive) and 29.7% (inactive) in the assay on CCRF-CEM leukemia.
For `O=C1C=CC(=O)N1Cc1ccco1`, the growth in the assay with SK-MEL-2 melanoma was 28.8% (inactive); in the assay with EKVX NSCLC it was 103% (inactive); in the assay on SN12C renal it was 87.3% (inactive); in the assay with UO-31 renal, 62.6% (inactive); in the assay on ACHN renal it was 5.76% (active); in the assay on CAKI-1 renal, 40% (inactive). In addition, the growth was 110% (inactive) with A498 renal, 101% (inactive) in the assay with CCRF-CEM leukemia and 79.5% (inactive) in the assay with MOLT-4 leukemia.
Regarding `OCCCc1ccccc1`, the growth with SK-MEL-2 melanoma was 106% (inactive); in the assay with EKVX NSCLC, 110% (inactive); in the assay with SN12C renal, 96.5% (inactive); in the assay on UO-31 renal, 72.6% (inactive); with ACHN renal, 106% (inactive); with CAKI-1 renal, 104% (inactive). For the same compound, the growth in the assay on A498 renal was 110% (inactive); in the assay on CCRF-CEM leukemia it was 108% (inactive); in the assay with MOLT-4 leukemia, 111% (inactive).
